Source: PubChem BioAssay (several laboratories)
Compounds with a hit are over-represented: about 1.8% of the library has one in this group of screens.
Jurkat NFkB inh: inhibitors of the PMA/ionomycin-induced NF-kB reporter in Jurkat cells. AID 435003. inhibition, % at 4 µM. PMA/ionomycin-induced NF-kB luciferase reporter, luminescence. hit rate 0.53% among 330,000; in the data active means inhibition above about 50%
Beta apoptosis: beta cell apoptosis inhibition. protection from apoptosis, % (concentration not given with the values). AID 435005. hit rate 0.8% among 300,000. INS-1E cytokine-induced death, ATP luminescence, 48 h; percent of positive-control rescue, neutral wells zero;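 active means Every replicate reaches about 75%, or at least half do and their mean reaches it too, limit read from the data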;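 further: 0% = cytokine-treated negative control wells and 100% = positive control rescue; higher means more ATP so stronger rescue from cytokine killing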
Gli-Sufu block: antagonists of Gli-Sufu signaling. Sufu-KO-LIGHT fibroblasts, Gli luciferase reporter luminescence. inhibition, % at 5 µM. hit rate 0.74% among 340,000. AID 588413;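 active means inhibition above about 55%, limit read from the data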;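 further: 0% = DMSO-treated cells and 100% = wells with medium but no cells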
697 NFkB inh: inhibitors of the PMA/ionomycin-induced NF-kB reporter in 697 B cells | 697 B-cell NF-kB luciferase reporter, 16 h | inhibition, % at 4 µM | hit rate 0.33% among 330,000; in the data active means inhibition above about 35%
Gli-Sufu confirm: Gli-SUFU antagonism confirmation, single concentration | hit rate 40% among 2,500 | shares compounds with Gli-Sufu block | AID 602428 | inhibition, % at 5 µM | Sufu-KO-LIGHT cells, Gli luciferase reporter, luminescence;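 active means mean inhibition at 5 µM reaching about 45%, limit read from the data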;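 further: plate controls were DMSO-treated cells for no effect and wells lacking cells for full effect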
SufuKO cytotox: counter-screen for Gli-SUFU antagonists: cytotoxicity; shares compounds with Gli-Sufu block; Sufu-KO-LIGHT cells cytotoxicity, ATP luminescence; cytotoxicity, % at 5 µM; hit rate 32% among 2,500; AID 651994;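 active means mean cytotoxicity at 5 µM above about 25%, limit read from the data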;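 further: cells exposed to compound overnight for roughly 16 to 18 hours; plate controls were DMSO wells with cells for no effect and medium without cells for full effect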
Wnt3a cs: counter-screen for Gli-SUFU antagonists: Wnt3a reporter inhibition; hit rate 20% among 2,500; AID 651995; Wnt-LIGHT cells, Wnt3a-driven luciferase reporter, luminescence; shares compounds with Gli-Sufu block; inhibition, % at 6.25 µM;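 active means mean inhibition above about 25%, limit read from the data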
Active calls of the source: *; . = no result given.

SMILES	Jurkat NFkB inh	Beta apoptosis	Gli-Sufu block	697 NFkB inh	Gli-Sufu confirm	SufuKO cytotox	Wnt3a cs
O=C(C[n+]1cc(-c2ccccc2)n2c1CCCCC2)c1ccc(Cl)cc1	12	4	58*	6	49*	17	-6
CCOC(=O)/C=C1\NC2(CCCCC2)Cc2cc(OC)c(OC)cc21	-1	-8	0	29	.	.	.
CCCn1c(-c2cccs2)nc2c1c(=O)[nH]c(=O)n2Cc1ccccc1	-2	-5	12	1	.	.	.
CCNC(=O)N1c2ccc(OCC)cc2C(C)=CC1(C)C	-1	-2	4	-17	.	.	.
Cc1ccc(S(=O)(=O)N(CC(O)CN2CCCCC2)c2ccccc2)cc1 (stereo not drawn)	-1	.	58*	-4	32	2	-22
O=C1C=C(NC2CCCCC2)CCC1	0	-4	0	18	.	.	.
CCN(CC)S(=O)(=O)c1cccc(NC(=O)/C=C/c2cccc([N+](=O)[O-])c2)c1	.	4	51	.	23	14	-45
COc1ccc(OC)c(CCNC(=O)c2ccc(CS(=O)Cc3cccc(Cl)c3)o2)c1 (stereo not drawn)	2	-2	-6	-8	.	.	.
CC1=NN(c2ccccc2)C(=O)/C1=C\N1CC(C)OC(C)C1 (stereo not drawn)	6	2	98*	6	24	9	5
Cc1cc(-c2ccc(C)c(S(=O)(=O)NCCCN3CCN(c4ccccc4F)CC3)c2)on1	-1	29	56*	-33	39	13	0
O=C(NCc1ccco1)C1CC(c2ccccc2C(F)(F)F)=NO1 (stereo not drawn)	7	-9	1	6	.	.	.
CC(C)C(=O)NC(=S)Nc1ccc(S(=O)(=O)Nc2ccccc2)cc1	12	-9	35	-7	.	.	.
CCOC(=O)C1=C(C)NC(C)=C(C(=O)OCC)C1c1ccc(C)o1	1	-22	59*	-6	17	27*	1
COc1ccc2[nH]c(C(=O)N/N=C/c3ccccc3OC)cc2c1	33	1	-6	-18	.	.	.
O=C(Oc1ccc(/C=N/Nc2ccccc2)cc1)c1ccccc1	-8	2	-1	-7	.	.	.
CCOC(=O)NC1CCc2cc(OC)c(OC)c(OC)c2-c2ccc(OC)c(=O)cc21 (stereo not drawn)	.	.	63*	.	57*	57*	9
CC1CCc2c(sc3nc(C4CC4)nc(N4CCN(C(=O)c5ccco5)CC4)c23)C1 (stereo not drawn)	-28	98*	77*	-77	81*	32*	4
Cc1cc(N2CCN(S(=O)(=O)c3ccc(Br)cc3)CC2)n2ncnc2n1	-2	2	6	-18	.	.	.
O=C(Nc1ccccc1OC(=O)c1ccc(Cl)cc1)c1ccc(Cl)cc1	-28	-7	3	-3	.	.	.
CCOC(=O)C(C)Oc1cccc2c(=O)n(CC(=O)Nc3ccc4c(c3)OCCO4)ccc12 (stereo not drawn)	-12	12	8	4	.	.	.
Nc1cc([N+](=O)[O-])ccc1Nc1ccccc1	-8	0	34	-2	.	.	.
COc1cc(OC)c(C2=NOC(C(=O)N3CCc4ccccc4C3)C2)cc1Cl (stereo not drawn)	3	-2	2	9	.	.	.
O=C1CC2(CCCC2)Oc2ccc(F)cc21	-11	0	2	-3	.	.	.
COc1ccc(Cn2c(-c3ccc(C)cc3)c[n+]3ccccc23)cc1	37	93*	85*	23	86*	29*	36*
O=C(NCCc1ccc(Cl)cc1)C1CCCN(S(=O)(=O)N2CCCCCC2)C1 (stereo not drawn)	-1	-13	8	5	.	.	.
SMILES	Jurkat NFkB inh	Beta apoptosis	Gli-Sufu block	697 NFkB inh	Gli-Sufu confirm	SufuKO cytotox	Wnt3a cs
C=CCn1c(CCn2c3ccccc3c3ccccc32)n[nH]c1=S	-7	4	-4	-36	.	.	.
Cc1nn(C(C)(C)C)c(OC(=O)c2ccco2)c1Sc1ccccc1	-2	-3	92*	18	36	4	0
O=C(CNC(=O)c1ccc(Br)cc1)N/N=C/c1ccc[nH]1	10	-2	-1	3	.	.	.
Cc1ccc(Cn2ccc(NC(=O)c3cc(-c4cccc(Cl)c4)on3)n2)cc1	15	11	24	1	.	.	.
CC(NCc1ccc(OCC(N)=O)cc1)C12CC3CC(CC(C3)C1)C2 (stereo not drawn)	10	.	51	-2	34	12	-20
CCc1nnc(N/N=C/c2cc(Br)c(O)cc2O)n1N	15	-4	5	-3	.	.	.
COc1cc(C2c3cc4c(cc3OC(NNC(N)=O)C2C)OCO4)cc(OC)c1OC (stereo not drawn)	.	.	56*	.	55*	62*	8
CC1CN(c2ncc(/C=N/NC(=O)c3ccccc3O)s2)CC(C)O1 (stereo not drawn)	-7	-2	0	1	.	.	.
O=C(NCCCn1ccnc1)/C(=C\c1cccnc1)NC(=O)c1cccc(Br)c1	-11	3	98*	-22	37	13	13
C=CCn1c(O)c(N=NC(=S)Nc2cccc(C)c2)c2ccccc21	4	60	53	8	57*	26*	-22
CCCCCc1nc2c(=O)n(C)c3ccccc3c2o1	-5	1	76*	-15	3	5	-52
CC12CCC(=O)C=C1CCC1C2CCC2(C)C(c3csc(N)n3)CCC12 (stereo not drawn)	.	.	58*	.	62*	40*	46*
C=CCn1c(O)c(N=NC(=S)Nc2ccccc2F)c2ccccc21	9	56	51	-3	.	.	.
c1cnc2cc(-c3ccsc3)ncc2c1	-32	-6	-15	-26	.	.	.
CN(Cc1nccs1)C(=O)c1cc(COc2cccc3cnccc23)on1	19	32	58*	-37	42	20	0
CCOC(=O)C1(CCCc2ccccc2)CCN(Cc2nccn2CC)CC1	-12	13	50	-45	33	10	-17
CC(=O)c1ccc(S(=O)(=O)Oc2ccc(C(=O)O)cc2Cl)cc1	4	-2	-7	-15	.	.	.
CCN(CC)S(=O)(=O)c1cccc(C(=O)Nc2sc3c(c2C(N)=O)CCCC3)c1	-17	-5	-1	-12	.	.	.
O=C1N(Cc2cccnc2)C[C@@H]2C[C@@H](c3ccc4nonc4c3)N3CCC[C@@]123	3	-3	-1	5	.	.	.
CN(C)c1ccc(C=NNc2ccccn2)c(Cl)c1	.	.	-86	.	.	.	.
CCOC(=O)C1=CN(Cc2ccco2)S(=O)(=O)N(CC)C1c1ccccc1 (stereo not drawn)	.	.	53	-2	12	3	-10
CCCC(C)C(=O)Nc1ccccc1C(=O)OCC (stereo not drawn)	3	2	100*	0	1	20	-7
OCCC1CN(Cc2ccc(F)cc2Cl)CCN1CCc1ccccc1 (stereo not drawn)	6	-2	32	0	.	.	.
Cc1cc(NC(=O)c2cc([N+](=O)[O-])ccc2Cl)no1	-4	-11	5	17	.	.	.
